# Source: PubChem BioAssay (Broad Institute)
# C diff HTS – C. difficile growth inhibition | Clostridium difficile clinical isolate growth, OD600, 24 h; stronger effect = lower value | growth activity, negative = inhibition, % at 16 µg/mL (by protocol) | 86,000 tested, 0.25% active | AID 1259249;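 active = mean growth activity at or below -80% and every replicate also at or below -80%; inconclusive = mean at or below -80% but some replicate above -80%; inactive = mean growth activity above -80%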;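 note: 0% = DMSO wells and -100% = levofloxacin 16 µg/mL wells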
# Pf Dd2 growth – inhibitors of Plasmodium falciparum Dd2 growth. P. falciparum Dd2 growth, SYBR Green, 72 h; stronger effect = lower value. activity change, % at 10 µM. 94,000 tested, 2.3% active; in the data active = activity change below about -80%; inconclusive = no clear call, values can overlap the other calls
# T cruzi growth – T. cruzi proliferation inhibition. T. cruzi beta-gal in NIH3T3, GalScreen luminescence, 90 h. inhibition, % at 8.34 µM. 77,000 tested, 5.9% active;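 active = mean inhibition above about 93%, with at least 55% of replicates each passing it, limit read from the data, passing the limit was not always enough; inconclusive = only one of those two conditions holds; inactive = neither condition holds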
# Numbers without * were called inactive; ? = inconclusive; . = no result given; ! = not active in a repeat. Shown are actives, neighbours in structure and some others; about 6.7% of the full set was active somewhere.
SMILES,C diff HTS,Pf Dd2 growth,T cruzi growth
C[C@@H]1CN([C@H](C)CO)S(=O)(=O)c2ccc(C3=CCCC3)cc2O[C@H]1CN(C)C(=O)Cc1ccncc1,0,-19,73
COCC#Cc1cnc2c(c1)C(=O)N([C@H](C)CO)C[C@@H](C)[C@@H](CN(C)C(=O)c1ccc3c(c1)OCO3)O2,1,40,16
C[C@H](CO)N1C[C@H](C)[C@@H](CN(C)C(=O)Nc2cccc3ccccc23)Oc2ccc(NC(=O)Cc3cn(C)c4ccccc34)cc2C1=O,.,-87*,-12
C[C@@H]1CN([C@H](C)CO)C(=O)c2cc(N(C)C)ccc2O[C@@H](C)CCCCO[C@H]1CN(C)C(=O)Nc1cccc2ccccc12,-3,.,-50
COc1ccc(S(=O)(=O)Nc2ccc3c(c2)C(=O)N([C@H](C)CO)C[C@H](C)[C@H](CN(C)S(=O)(=O)c2ccc(F)cc2)OCCCC[C@H](C)O3)cc1,6,-50,80
CO[C@H]1CN(C)C(=O)c2ccc(NC(=O)c3ccc4c(c3)OCO4)cc2OC[C@@H](C)N(CC2CC2)C[C@H]1C,.,-2,.
COCC(=O)N1CC(=O)N2[C@H](CO)[C@H](c3ccc(-c4ccccc4F)cc3)[C@@H]2C1,-12,26,.
CCCN(C)C[C@H]1Oc2ncc(C#CCC(C)C)cc2C(=O)N([C@@H](C)CO)C[C@H]1C,7,8,.
O=C([C@@H]1[C@@H](CO)[C@@H]2Cn3c(ccc(C4=CCCC4)c3=O)[C@H]1N2)N1CCCCC1,4,-5,-13
CCCN(C)C[C@@H]1OCCCC[C@H](C)Oc2ccc(NC(=O)Nc3ccc(C(F)(F)F)cc3)cc2C(=O)N([C@@H](C)CO)C[C@@H]1C,-105*,-88*,21
C[C@@H]1CN([C@H](C)CO)C(=O)Cc2cc(NS(=O)(=O)c3ccc(F)cc3)ccc2O[C@@H]1CN(C)Cc1ccccc1,-8,2,88
COc1ccc(CN(C)C[C@@H]2Oc3ccc(NC(=O)CCN4CCOCC4)cc3CC(=O)N([C@@H](C)CO)C[C@@H]2C)cc1,1,14,18
COc1ccc2c3c(n(C)c2c1)[C@H](CO)N(C(=O)NC(C)C)CC31CN(Cc2nccs2)C1,-14,-3,.
COc1ccc2c3c(n(C)c2c1)[C@@H](CO)N(Cc1ccc(F)cc1)CC31CCN(CC2CC2)CC1,0,-86*,.
C[C@@H]1CN([C@@H](C)CO)C(=O)c2cc(NS(=O)(=O)c3ccccc3)ccc2O[C@@H](C)CCCCO[C@H]1CN(C)S(=O)(=O)c1ccccc1,.,20,31
C[C@@H]1CN([C@H](C)CO)C(=O)c2cc(NC(=O)Nc3ccc(C(F)(F)F)cc3)ccc2O[C@@H](C)CCCCO[C@@H]1CN(C)C(=O)Nc1cccc2ccccc12,5,-82*,76
COc1ccc(NC(=O)Nc2ccc3c(c2)C(=O)N([C@@H](C)CO)C[C@H](C)[C@@H](CN(C)CC2CCCCC2)OCCCC[C@H](C)O3)cc1,-4,-86*,90
C[C@@H]1CCCCO[C@H](CN(C)C(=O)C2CCCCC2)[C@@H](C)CN([C@@H](C)CO)C(=O)c2cc(NC(=O)c3ccccc3)ccc2O1,-8,-85*,54
C[C@H](CO)N1C[C@H](C)[C@@H](CN(C)C(=O)N[C@H](C)c2ccccc2)OCc2ccccc2-c2c(n(C)c3ccccc23)C1=O,12,-82*,71
COCCNC(=O)[C@@H]1[C@@H](CO)[C@@H]2Cn3c(ccc(-c4ccc(F)cc4)c3=O)[C@H]1N2C(=O)NC(C)C,-2,13,20
C[C@@H]1CN([C@@H](C)CO)C(=O)c2cc(C#Cc3ccccn3)cnc2O[C@H]1CN(C)Cc1cccnc1,5,9,87
O=C(Nc1ccc(F)cc1)N1CCCCN2[C@H](C1)[C@@H](c1ccc(-c3ccccc3F)cc1)[C@@H]2CO,41,27,85
C[C@@H]1CN([C@@H](C)CO)C(=O)c2cccc(NC(=O)C3CCCCC3)c2O[C@H]1CN(C)Cc1ccc(C(F)(F)F)cc1,9,-83*,62
Cc1noc(C)c1S(=O)(=O)N(C)C[C@@H]1OCCCC[C@@H](C)Oc2ccc(NS(=O)(=O)c3ccc(F)cc3)cc2C(=O)N([C@@H](C)CO)C[C@@H]1C,-1,-34,56
Cn1cnc(S(=O)(=O)N2C[C@H](O)COC[C@@H]3O[C@H](CC(=O)N4CCN(c5ccccc5)CC4)CC[C@H]32)c1,2,6,-106
SMILES,C diff HTS,Pf Dd2 growth,T cruzi growth
COc1ccc2c3c(n(C)c2c1)[C@H](CO)NCC31CN(Cc2ccc(F)cc2)C1,75,-84*,.
CN1C(=O)c2cc(NS(C)(=O)=O)ccc2OC[C@@H]2O[C@H](CC(=O)NC3CCCCC3)CC[C@H]21,-2,.,-5
C[C@H](CO)N1C[C@H](C)[C@H](CN(C)Cc2ccc(C(=O)Nc3ccccc3N)cc2)Oc2ccc(NS(=O)(=O)c3ccccc3)cc2CC1=O,-11,-85*,56
COCc1cn(CC[C@H]2CC[C@H](NC(=O)Nc3ccc(C(F)(F)F)cc3)[C@H](CO)O2)nn1,0,12,-4
Cc1cccc(S(=O)(=O)N2CC[C@@H]3[C@H](CO)N(C)c4ccc(C#Cc5ccc(F)cc5)cc4[C@@H]32)c1,-98*,-72,0
CCCC(=O)Nc1ccc2c(c1)OC[C@@H](C)N(C(=O)CC)C[C@@H](C)[C@H](OC)CN(C)C2=O,.,-6,12
C/C=C/c1ccc2c(c1)[C@H]1[C@H](CCN1C(=O)C1CCCC1)[C@@H](CO)N2,-7,-86*,.
C[C@@H]1CN([C@H](C)CO)C(=O)c2cccc(NC(=O)CCCCCC(=O)Nc3ccccc3N)c2O[C@@H]1CN(C)Cc1ccncc1,3,31,.
Cc1ccccc1-c1cnc2c(c1)C(=O)N([C@H](C)CO)C[C@@H](C)[C@@H](CN(C)CC1CCOCC1)O2,4,37,84
C/C=C/c1ccc2c(c1)O[C@H](CN(C)Cc1ccncc1)[C@H](C)CN([C@H](C)CO)S2(=O)=O,-1,3,71
O=C(NCc1ccccc1)[C@@H]1[C@@H](CO)[C@@H]2Cn3c(cccc3=O)[C@H]1N2C(=O)CC1CC1,-1,4,9
COc1ccc(S(=O)(=O)N2CC[C@@H]3[C@@H](CO)Nc4ccc(-c5ccc(C#N)cc5)cc4[C@@H]32)cc1,6,-81*,60
COc1ccc2c3c(n(C)c2c1)[C@@H](CO)N(C(=O)Nc1ccc(F)cc1)CC31CCN(Cc2ccccn2)CC1,-2,-88*,.
COc1ccc(NC(=O)Nc2cccc3c2O[C@@H](CN(C)Cc2ccc(C(=O)Nc4ccccc4N)cc2)[C@@H](C)CN([C@H](C)CO)C3=O)cc1,3,-66,.
O=C(C[C@@H]1CC[C@@H]2[C@H](COC[C@@H](O)CN2C(=O)c2ccccc2F)O1)NCc1ccccc1,.,6,-21
C[C@@H]1CCCCO[C@@H](CN(C)C(=O)Nc2cccc3ccccc23)[C@@H](C)CN([C@H](C)CO)C(=O)c2cc(NS(=O)(=O)c3ccccc3)ccc2O1,.,-40,.
CC(C)CC#Cc1ccc2c(c1)O[C@@H](CN(C)C(=O)C1CC1)[C@@H](C)CN([C@@H](C)CO)S2(=O)=O,.,-50,92
CN(C)C(=O)c1cccc(-c2cccc(-c3nc(C(=O)NC4CCCCC4)cc4c3[C@H](CCO)N([S@@](=O)C(C)(C)C)C4)c2)c1,.,-84*,78
